According to PubChem BioAssay (Tox21):
Results filed as inconclusive are left out. A call without a number means that no potency is given here. The source made the active and inactive calls. The call rests on the fitted dose curve; in most records, active means well fitted activation curve with a large enough effect in the repeat runs; inconclusive means weak or mixed curves; inactive means flat fitted curve, though single readings scatter.

assay: A CellTox Green Cytotoxicity Assay to monitor cytotoxicity in HEK293 cells - 24 hour (AID 1224875); settings: CellTox Green fluorescence; series mostly up to 76.8 µM; further: nearly all actives have a fitted effect of over 45% in size
Source text: National Center for Advancing Translational Sciences [NCATS]
NIH Chemical Genomics Center [NCGC]
U.S. Environmental Protection Agency [EPA]
National Institutes of Environmental Health Sciences [NIEHS]
National Toxicology Program [NTP]
Cell-based models are critical for drug discovery. Determining the natural cytotoxic effects resulting from test compounds is an essential research activity. A CellTox Green Cytotoxicity Assay to monitor cytotoxicity in real time of continues cell culture during 40 hours of the compound treatment was used to screen Tox21 10K library compounds in Hek293 cells. CellTox Green Cytotoxicity Assay is a nonlytic, homogeneous, biofluorescent method to measure cytotoxicity in cell culture after experimental manipulation. The assay system uses a proprietary asymmetric cyanine dye that is excluded from viable cells but preferentially stains the dead cell's DNA. […] Viable cells produce no appreciable increases in fluorescence. Therefore, the fluorescence signal produced by the binding interaction with dead cell DNA is proportional to cytotoxicity.
The mixture of Hek293 cell suspension and reagents were dispensed at 600cells/6 ul/well in 1536-well tissue culture treated black solid bottom plates using a Multidrop dispenser. After the assay plates were incubated at a 37 C/5% CO2 incubator for 5 hours, 23 nL of compounds dissolved in DMSO, positive and negative controls was transferred to the assay plate by a pintool work station. The plates were incubated at 37 C for 40 hours. The fluorescence intensity were measured at 0h, 8h, 16h, 24h, 32h and 40h time points using ViewLux plate reader during compound treatment.

SMILES	Potency	activity change
Nc1cc(S(=O)(=O)O)ccc1S(=O)(=O)O	inactive	
Nc1ccc(/C=C/c2ccc(N)cc2S(=O)(=O)O)c(S(=O)(=O)O)c1		0.201% [at 0.29 µM, active compounds read high] (inactive)
CCCCC(=O)N(C)C	inactive	
CC(=O)OC(C(=O)c1ccccc1)c1ccccc1 (stereo not given)	inactive	
C=C(C)C(=O)OC	inactive	
C=CCOCC(CO)(COCC=C)COCC=C	inactive	
C1=C\CC/C=C\CC/1	inactive	
C[CH2][Ge]([Cl])([CH2]C)[CH2]C	inactive	
CC(=O)/C=C/c1ccco1	inactive	
COCCOCCOCCOC	inactive	
NC(=O)C1(N2CCCCC2)CCN(CCCC(=O)c2ccc(F)cc2)CC1	inactive	
CCC(C)(CCC(C)C)C(=O)[O-].CCC(C)(CCC(C)C)C(=O)[O-].[Zn+2] (stereo not given)	inactive	
Nc1ccc(S(=O)(=O)Nc2ccccn2)cc1	inactive	
CCCCCCCCCCCCCCCC(=O)NCCO	inactive	
CCC(C)N (stereo not given)	inactive	
CCS(=O)(=O)CCn1c([N+](=O)[O-])cnc1C	inactive	
O=C(Nc1cccc(C2=NCCN2)c1)Nc1cccc(C2=NCCN2)c1		-4.45% [at 15.8 µM, active compounds read high] (inactive)
CCCCOC(=O)C(C)OC(=O)CCC (stereo not given)	inactive	
OC(CCN1CCCCC1)(c1ccccc1)c1ccccc1	inactive	
CCCCCCCCOC(C)=O	inactive	

SMILES	Potency	activity change
CCNC(=O)NCCCOc1cccc(CN2CCCCC2)c1	inactive	
CCCCCCCC[Si](OCC)(OCC)OCC	inactive	
O=C1OC(=O)c2ccccc21	inactive	
COc1cc(C=O)ccc1OC(=O)C(C)C	inactive	
Cc1nc(C)nc(N2C[C@@H](C)N(c3ccnc([C@@H](C)O)n3)[C@@H](C)C2)n1	inactive	
CCCCCC1Nc2cc(C(F)(F)F)c(S(N)(=O)=O)cc2S(=O)(=O)N1 (stereo not given)	inactive	
NC(=O)NC(=O)Cc1ccccc1	inactive	
Cc1oc(=O)oc1CN1CCN(c2cc3c(cc2F)c(=O)c(C(=O)O)c2n3C(C)S2)CC1 (stereo not given)	inactive	
CCN1CN(CC)CN(CC)C1	inactive	
CC(C)(C)c1ccc(C=O)cc1	inactive	
CC(=O)OC(C)(C)Cc1ccccc1	inactive	
CCC(=O)c1ccc(O)cc1	inactive	
CC1=CC[C@H](CC=O)C1(C)C	inactive	
N#CCCOCCOCCC#N	inactive	
CNC(=O)C(c1ccccc1)c1ccccc1	inactive	
CCOC(=O)CC#N	inactive	
CC(=O)Nc1ccc(C)cc1	inactive	
CCOC(=O)CCCCCCCCC(=O)OCC	inactive	
CCCOCCOCCOCCO	inactive	
C[C@H]1O[C@H](O[C@H]2[C@H](O)[C@@H](O)[C@@H](O[C@H]3[C@H](O)[C@@H](O)[C@H](O)O[C@@H]3CO)O[C@@H]2CO)[C@H](O)[C@@H](O)[C@@H]1N[C@H]1C=C(CO)[C@@H](O)[C@H](O)[C@H]1O	inactive	
